Beta2AR agonist: human beta-2 adrenergic receptor agonism by FAP. 340,000 compounds, 0.43% hits. response, % (test concentration not listed). AID 504454. Am2.2-beta2AR cells, FAP receptor internalization, flow cytometry. P07550;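 active = response above a set limit, near 3 SD of response in nonfluorescent compounds, cut at about 42% in these data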
NadD inh: NadD (S. aureus) enzyme inhibition. purified NadD enzyme, colorimetric absorbance read-out. inhibition, % at 20 µM. 360,000 compounds, 0.78% hits. AID 602399; in the data active = inhibition above about 26%
PP1 counter: counter-screen for PP5 inhibitors: inhibitors of human PP1-alpha; purified PP1alpha, OMFP fluorescence; inhibition, % at 6.7 µM; 320,000 compounds, 0.9% hits;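 active = inhibition above the mean inhibition of all tested compounds plus 3 SD, computed separately for each screening campaign, cut at about 15% in these data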
GRK2 aptamer HTS: human GRK2 inhibition via aptamer displacement; 330,000 compounds, 0.59% hits; inhibition of aptamer binding, % at 10 µM; bead flow cytometry, FAM-aptamer displacement from GRK2; AID 488847;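 active = inhibition of aptamer binding above 40%, roughly 3 SD of noise, on plates passing a quality check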;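 also: median bead fluorescence of bound FAM aptamer so fluorescent compounds give negative values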
Exocytosis inh: blocks lytic granule exocytosis. TALL-104 LAMP-1 surface exposure, flow cytometry; cells stimulated with thapsigargin and PMA. inhibition, % at 10 µM. 360,000 compounds, 0.66% hits. AID 651702;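 active = inhibition above about 55%, limit read from the data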
Numbers without * were called inactive; x = not tested or not shown. Rows were chosen to be rich in hits. Some 2.9% of all compounds tested hit in one or more screens of this group.

SMILES	Beta2AR agonist	NadD inh	PP1 counter	GRK2 aptamer HTS	Exocytosis inh
O=C(CCCN1C(=O)C2CC=CCC2C1=O)Nc1cccc(F)c1 (configuration not stated)	-11	-6	-4	0	6
Cc1ccc(S(=O)(=O)SC/C=C/CSS(=O)(=O)c2ccc(C)cc2)cc1	-5	12	x	x	78*
NS(=O)(=O)c1ccc(CCNC(=O)C(=O)c2c[nH]c3ccccc23)cc1	56*	1	2	1	-5
Cc1cc(N/N=C/c2cccc(Cl)c2)nc(NCc2ccccc2)n1	10	4	15*	0	2
O=C(Nc1cccc(S(=O)(=O)NC2=NCCCCC2)c1)c1cc(-c2ccccc2)nc2ccccc12	16	17	2	0	1
COc1ccc(C(=O)COC(=O)c2sccc2C)cc1OC	-3	-8	x	0	-3
O=[N+]([O-])c1ccc(S(=O)(=O)CC(CN2CCCCC2)N2CCCCC2)cc1 (configuration not stated)	13	-4	-5	0	64*
CC1=CC(=O)C=CC1=Nc1ccc(N(C)C)cc1	x	6	x	x	84*
COc1ccccc1C(CNC(=O)CN1C(=O)NC(C)(c2ccc3ccccc3c2)C1=O)N1CCCC1 (configuration not stated)	7	0	x	x	-1
COc1cc(/C=C(\C#N)c2nc3ccccc3o2)ccc1O	-566	0	-21	0	8
CS(=O)(=O)c1ccc(C(=O)OCc2nnc(-c3ccc(Cl)cc3)o2)cc1[N+](=O)[O-]	93*	-2	0	0	60*
C=CCSc1nnc(NC(=O)C2CC(=O)N(Cc3ccc(C)cc3)C2)s1 (configuration not stated)	-1	-2	2	6	-5
COc1ccc(NC(=O)CSc2nnc(Cc3ccccc3)c(=O)n2N)c(OC)c1	4	0	3	1	0
c1cc[n+](CCC[n+]2ccccc2)cc1	0	9	-1	1	8
CCOc1ccc(NC(=O)c2cc3ccccc3cc2OC)cc1	2	-4	-1	1	0
COc1ccc(-c2cc(OC(=O)c3ccc(F)cc3)c3c(C)oc(C)c3c(=O)c2)cc1	x	x	12	6	x
CSc1nnc(-c2cccc(NC(=S)NN)c2)o1	74*	2	1	0	22
O=C1NC[C@H](Cc2ccccc2)N(C[C@@H]2CCCN2C[C@H](Cc2ccccc2)N2C[C@H](Cc3ccccc3)N(CC3CCCCC3)C(=O)C2=O)C1=O	x	22	x	x	-3
CCCCCc1cc(=O)oc2c(C(CCN3CCCC(C)C3)c3ccc(N(C)C)cc3)c(OC)cc(OC)c12 (configuration not stated)	17	17	10	0	81*
CC(C)CCN(C(=S)NC(=O)C1CCCCC1)c1c(N)n(Cc2ccccc2)c(=O)[nH]c1=O	4	3	1	0	-4
O=C(CCN1C(=O)/C(=C/C=C/c2ccccc2)SC1=S)Nc1nccs1	-8	41*	3	0	-6
Cn1c(=O)c2c(nc3n2CC(COc2ccccc2)O3)n(C)c1=O (configuration not stated)	1	-6	x	0	0
O=C(NNC(=S)Nc1ccccc1)c1cc(Br)ccc1Cl	6	0	0	46*	-2
COc1ccc(C(C)=O)cc1CSc1nnc(-c2ccncc2)n1C	-2	-2	1	0	4
Cc1ccc(C(=O)C2=C(O)C(=O)N(Cc3ccco3)C2c2cccc(Cl)c2)o1 (configuration not stated)	1	15	25*	2	-3
SMILES	Beta2AR agonist	NadD inh	PP1 counter	GRK2 aptamer HTS	Exocytosis inh
O=C(NC1CCCN(CCc2ccccc2)C1)C1CCCC1 (configuration not stated)	-8	-6	-5	11	5
CCOC(=O)c1cc2c(=Cc3ccc(N(C)C)cc3)c3ccccc3n2[n+]1C	-173	0	x	x	67*
O=C(NCc1ccc2c(c1)OCO2)C1CCCN(S(=O)(=O)c2cccnc2)C1 (configuration not stated)	-4	-5	-2	0	0
COc1ccc(N2CCN(C(c3cccs3)C(C)NC(=O)C(=O)N3CCCCC3)CC2)cc1 (configuration not stated)	70*	7	0	5	-2
Cc1ccc(CN2C(=O)CCC2(C)c2nnnn2Cc2ccccc2)cc1 (configuration not stated)	x	-3	x	x	4
Cc1ccc(S(=O)(=O)NC(=O)c2ccc(-c3ccc(-c4ccccc4)cc3)o2)c(C)c1	x	x	16*	5	x
CC1=C(C(=O)OCc2ccccc2)C(c2ccc([N+](=O)[O-])cc2)NC(=O)N1CCCC(=O)O (configuration not stated)	2	1	-1	2	62*
C=CCC[C@@H](Cc1ccc(F)cc1)C(=O)OC[C@H](C)NC(=O)[C@@H](CC=C)CC(=O)N[C@@H](CO)Cc1ccccc1	5	2	x	83*	11
c1cn2c(NC3CCCCC3)c(-c3ccc(SC4CCCCC4)cc3)nc2cn1	0	12	4	0	-4
Fc1cccc(Cc2c(-c3ccccc3)nc3ccc(Br)cn23)c1	x	6	x	x	-5
O=C(O)C1Nc2c(cccc2C(F)(F)F)C2C=CCC12 (configuration not stated)	x	x	x	75*	x
CN1CCc2nc(SCC(=O)Nc3ccc(F)cc3)c(C#N)cc2C1	x	x	15	57*	x
COCCNC(=O)C1(C)CCCN(Cc2cc(C(F)(F)F)ccc2Cl)C1 (configuration not stated)	x	5	x	x	49
O=C(Oc1c(CN2CCOCC2)cc(Cl)c2cccnc12)c1cccs1	-3	2	1	0	2
COc1ccccc1OCC(=O)NNc1c2ccccc2nc2ccccc12	12	-1	0	2	59*
COc1cccc(-n2c(N)c(C(=O)Nc3c(C)n(C)n(-c4ccccc4)c3=O)c3nc4ccccc4nc32)c1	66*	3	2	0	-19
COc1ccc(CCN2C(=O)c3[nH]nc(-c4ccccc4O)c3C2c2cccc(Cl)c2)cc1 (configuration not stated)	24	26	6	1	62*
COc1ccc(CN(C(=O)Cc2c[nH]c3ccccc23)C(C(=O)NC2CCCCC2)c2ccc(C)o2)cc1 (configuration not stated)	9	16	17*	2	6
COc1ccc(S(=O)(=O)Cc2ccc(C(=O)NC3CCCCCC3)o2)cc1	1	-6	-2	2	-1
Cc1ccc(S(=O)(=O)NC(CC(=O)O)c2cccs2)cc1 (configuration not stated)	-5	4	-4	1	-2
O=C(CSc1nc2sc3c(c2c(=O)n1-c1ccccc1)CCCC3)NCc1ccco1	-2	2	4	0	3
COC(=O)CCNC(=O)CCc1ccc(S(=O)(=O)N2CCCCCC2)cc1	12	2	-1	0	-7
N#CC(C#N)=Cc1ccc(-c2ccc(S(=O)(=O)N=C(N)N)cc2)o1	2	0	0	100*	-3
